Screening data deposited in PubChem by National Center for Advancing Translational Sciences (NCATS).
HPGD block = HPGD (human) dehydrogenase inhibition; purified HPGD, NADH fluorescence kinetic, PGE2 substrate; Potency, µM, inactives show at the top dose activity change, negative = inhibition, actives largely listed as inhibitors; 150,000 tested, 4.3% active; AID 894; active = well fitted inhibition curve with a large enough effect, not every such curve was filed as active; inconclusive = small, poorly fitted or top-dose-only effect, or another doubt; inactive = no such curve, though single readings can be large or run the other way; note: potency is the fitted concentration of half-maximal effect
Target sequence (P15428 whole entry, looked up): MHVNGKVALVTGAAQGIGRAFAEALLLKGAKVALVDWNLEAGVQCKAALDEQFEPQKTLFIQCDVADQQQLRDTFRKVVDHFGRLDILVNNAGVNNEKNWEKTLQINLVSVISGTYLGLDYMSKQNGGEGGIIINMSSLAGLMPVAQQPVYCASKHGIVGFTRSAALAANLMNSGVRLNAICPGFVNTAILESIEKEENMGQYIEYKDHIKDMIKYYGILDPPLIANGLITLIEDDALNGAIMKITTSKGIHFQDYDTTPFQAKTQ
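NADH formation kinetics: reaction with 30 uM PGE2 and 1 mM NAD+ (final), 20 nM enzyme, Tris-HCl pH 8 with Tween 20, after 15 min compound preincubation at room temperature. Fluorescence change, last versus first of five reads.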
12-hLO inh = inhibitors of human 12-lipoxygenase (ALOX12) | P18054 | purified 12-hLO, xylenol orange hydroperoxide absorbance | Potency, µM (series often up to 57.1 µM), for inactives: top-dose activity change, negative = inhibition, actives largely listed as inhibitors | 150,000 tested, 0.12% active | AID 1452; note: potency is the fitted concentration of half-maximal effect; nearly all actives have a fitted effect of over 55% in size
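Purified human 12hLO (150 nM), preincubated 15 min with compound, then 40 uM arachidonic acid for 30 min, room temperature, Hepes pH 7.0 with 0.01% Triton X-100. Hydroperoxide detected by ferrous iron/xylenol orange; 573/405 nm absorbance ratio gives reaction progress.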
ALDH1A1 block = ALDH1A1 (human) enzyme inhibition; Purified ALDH1A1, NADH fluorescence, propionaldehyde substrate; Potency, µM (doses to about 75.3 µM), inactives show at the highest dose activity, negative = inhibition, usual class: inhibitors; 220,000 tested, 7.3% active; AID 1030; active = well fitted inhibition curve with a large enough effect, not every such curve was filed as active; inconclusive = small, poorly fitted or top-dose-only effect, or another doubt; inactive = no such curve, though single readings can be large or run the other way;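 note: potency is the fitted concentration of half-maximal effect; plate controls were no enzyme wells and a reference inhibitor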
Target sequence (P00352 whole entry, looked up): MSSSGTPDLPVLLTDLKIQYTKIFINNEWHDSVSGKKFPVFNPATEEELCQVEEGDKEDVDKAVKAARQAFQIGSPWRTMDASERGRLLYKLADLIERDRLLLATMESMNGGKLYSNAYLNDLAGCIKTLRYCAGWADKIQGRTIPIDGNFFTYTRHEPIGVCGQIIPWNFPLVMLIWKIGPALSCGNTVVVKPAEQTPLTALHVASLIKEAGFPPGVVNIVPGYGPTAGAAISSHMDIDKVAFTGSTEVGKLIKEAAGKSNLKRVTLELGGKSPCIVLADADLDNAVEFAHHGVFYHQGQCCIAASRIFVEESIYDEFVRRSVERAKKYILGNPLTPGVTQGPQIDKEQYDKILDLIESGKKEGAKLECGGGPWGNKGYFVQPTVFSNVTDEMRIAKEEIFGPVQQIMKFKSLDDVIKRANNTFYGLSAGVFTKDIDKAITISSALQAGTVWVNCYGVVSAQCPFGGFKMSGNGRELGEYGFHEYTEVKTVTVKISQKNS
IMPase cell inh = membrane-permeable compound that blocks inositol monophosphatase; CHO-M1 cells, IP1 accumulation, HTRF TR-FRET ratio; inhibition (IP1 accumulation), % at 46.1 µM; P97697; AID 901; 120,000 tested, under 10 active; active = well fitted curve in the direction sought with a large enough effect in the signal ratio, not every such curve was filed as active; inconclusive = small, poorly fitted or top-dose-only effect, or a change in a side signal; inactive = no such curve, though single readings can be large or run the other way; the % refers to the signal ratio;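 note: cells stimulated with carbachol in lithium chloride buffer; plate controls were DMSO basal wells for no effect and reference inhibitor wells for full effect; higher means more IMPase inhibition seen as more IP1 and lower FRET ratio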
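In this qHTS, compounds (final up to 46 uM) act on CHO-M1 cells that are then activated through the M1 receptor with carbachol, in pH 7.4 buffer containing 50 mM LiCl, for 30 min. IP1 accumulation is quantified by the IP-One immunoassay.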
PNC assembly inh = blocks assembly of the perinucleolar compartment. 140,000 tested, 3.1% active. PC3M PTB-GFP, PNC prevalence imaging, 16 h; active compounds read low. AID 2417. activity change (PNC), negative = inhibition, % at 10 µM;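 active = readout at or below -70, meaning at least 70% loss of cells showing the perinucleolar compartment, a nuclear body marking cancer cells; inconclusive = readout between -30 and a set limit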;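 note: plate controls were DMSO wells for no effect and camptothecin positive control wells for full effect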
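PC3M cells stably expressing PTB-GFP, 750–1000 cells/well, treated 16 h at 37 °C with compound (23 nl of library stock), in duplicate. After paraformaldehyde fixation and Hoechst stain, imaged at 20x; PNC prevalence scored by image analysis.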
IMPase Li inh = cell-permeable IMPase inhibitors with lithium potentiation | CHO-M1 cells, IP1 TR-FRET (IP-One), carbachol + lithium | Potency, µM (highest dose often 59.4 µM), for inactives: at the highest dose activity, negative = IMPase inhibition, actives largely listed as inhibitors | 210,000 tested, 0.35% active | AID 1457;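 note: IP1 builds up when IMPase is blocked and the TR-FRET signal falls; potency is the fitted concentration of half-maximal effect; plate controls were basal vehicle for no effect and high inhibitor control for full effect; nearly all actives have a fitted effect of over 50% in size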
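IP1 accumulation measured by competitive TR-FRET in lysed CHO-M1 cells after 30 min compound exposure at 37C, with a small lithium addition to potentiate weak responses. Hill-equation AC50 from ratio and donor-channel data.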
* hit, by the source's call; ? = inconclusive; nt = not tested or not shown; [ ] = dose if it differs, or a comment. A selection: hits, their analogues and other compounds. The true share with any hit is near 11%. Unless noted, calls come from the whole dose curve; as a rule, active = well fitted curve in the direction sought with a large enough effect; inconclusive = small, poorly fitted or top-dose-only effect, or another doubt; inactive = no such curve, though single readings can be large; an effect the other way counts as inactive or inconclusive. Unless noted, % is set by controls: 0 for no effect and ±100 for the full control effect.

SMILES	HPGD block	12-hLO inh	ALDH1A1 block	IMPase cell inh	PNC assembly inh	IMPase Li inh
COc1ccc(OC)c(S(=O)(=O)Nc2cc(OC)c(Cl)cc2OC)c1	-11%	-4%	?	?	-3	-6%[38.3 µM]
CCOC(=O)COc1ccc(S(=O)(=O)NCCC2=CCCCC2)cc1	-10%	1%	32µM*	16	?	49%[38.3 µM]
S=C(Nc1ccccc1)Nc1nc2ccccc2n1CCOc1ccc(Br)cc1	-24%	?	9.5µM*	8	?	-11%
O=C(Cc1ccccc1)N1CCN(c2ncccn2)CC1	nt	nt	-2%	nt	nt	-4%
COc1ccccc1OCCNC(=O)Cc1ccc(Cl)c(Cl)c1	nt	nt	6%	nt	nt	-5%
Cn1cnnc1SCC(=O)c1ccc2c(c1)OCCO2	-22%	7%	8.9µM*	-7	14	13%[38.3 µM]
COc1cccc(C(=O)/C=C/c2ccc(SC)cc2)c1	-19%	-2%	16µM*	12	61	-1%[38.3 µM]
CCn1cc(C(=O)NCc2ccccc2OC)c(=O)c2cc(S(=O)(=O)N(C)C)ccc21	-20%	-2%	3.2µM*	-4	20	32%[38.3 µM]
C=CCNC(=S)NNc1nc2c(c(=O)[nH]1)C1(CCCCC1)Cc1ccccc1-2	?	?	13µM*	-5	-13	6%
CCN(CC)c1ccc(NC(=O)CN2CCN(c3ccc(F)cc3)CC2)cc1	-11%	?	-7%	7	?	0%[38.3 µM]
O=C(O)c1ccc(CSc2nnc(SCc3ccccc3)s2)cc1	20µM*	-1%	-14%	-10	7	-1%[38.3 µM]
NC(=O)N1c2ccccc2C=Cc2ccccc21	-4%	-2%	-2%	2	?	-3%
O=C(CN1C(=O)NC(c2ccccc2)(c2ccccc2)C1=O)Nc1cccnc1Cl	nt	nt	2%	nt	nt	2%
Cc1ccc(S(=O)(=O)Nc2cc(S(=O)(=O)N3CCCCC3)ccc2N2CCOCC2)cc1	nt	nt	13µM*	nt	nt	3%
COc1cccc(NC(=S)NNC(=O)c2ccccc2OC(F)F)c1	?	-13%	25µM*	7	20	-3%[38.3 µM]
N[C@@H](CCCC(=O)O)C(=O)O	-16%	nt	-5%	nt	nt	2%
COc1ccc(-n2c(SCC(N)=O)nc3nc4c(cc3c2=O)COC(C)(C)C4)cc1	-23%	-2%	3.5µM*	-6	1	4%[38.3 µM]
O=C(/C=C/c1ccccc1)NC(=S)Nc1ccc(N2CCOCC2)c(Cl)c1	nt	-10%	1%	9	21	nt
O=C(c1cccc(Br)c1)N1CCN(C(=O)N2CCOCC2)CC1	-2%	5%	-4%	?	-3	-4%
COC(=O)C1=C(C(=O)OC)[C@@H]2Nc3ccccc3[C@@]23C[C@@H](C(=O)OC)N(S(=O)(=O)c2ccc(Br)cc2)C3=N1	-7%	-5%[11.4 µM]	-4%[13.5 µM]	nt	nt	11%
COc1ccc(C(=O)On2c(-c3ccc(Br)cc3)nc3ccccc3c2=O)cc1	-11%	-6%	?	nt	-6	13%
O=C(NCc1ccc2c(c1)OCO2)C1CCC(CNS(=O)(=O)c2ccc(Cl)cc2)CC1 (stereo unspecified)	-7%	-2%	6%	-6	?	1%[38.3 µM]
Nc1nonc1C(=O)NC(c1ccccc1)c1ccccc1	0%	-1%	14µM*	-3	6	19%[38.3 µM]
COc1ccc(OC)c2c1C(=O)c1ccccc1C2=O	-4%	-21%	7.9µM*	-2	-27	-18%[38.3 µM]
C/C(=N/NC(N)=S)c1ccc(Br)s1	nt	nt	22µM*	nt	nt	9%
SMILES	HPGD block	12-hLO inh	ALDH1A1 block	IMPase cell inh	PNC assembly inh	IMPase Li inh
CCCCCCCCCCCCC/C=C/[C@@H](O)[C@@H](N)CO	-14%	0%	-10%	nt	nt	12%
CO/N=C(/C)CCS(=O)(=O)c1ccccc1	nt	nt	2%	nt	nt	-1%
CCN(CC)C[C@@H](O)c1ccc2ccc3ccccc3c2c1	-1%	6%[11.4 µM]	10%[13.5 µM]	nt	nt	5%
CCOC(=O)Nc1ccc(S(=O)(=O)Nc2cc(C)nc(C)n2)cc1	-3%	10%	-2%	0	13	2%[38.3 µM]
O=C(NC(=S)Nc1cc([N+](=O)[O-])ccc1Cl)c1ccccc1	?	-2%	8.9µM*	3	17	29%[38.3 µM]
CN(C)c1ccc(C(CC(=O)O)NC(=O)c2ccc(Cl)cc2)cc1 (stereo unspecified)	-11%	11%	18µM*	9	-2	7%[38.3 µM]
COc1ccc(NC(=S)N2CCC(C(=O)N3CCCCCC3)CC2)cc1	-18%	-1%	14µM*	-3	-13	-12%[38.3 µM]
COC(=O)N1CCc2cc(OC)c(OC)cc2C1Cc1ccc(OC)cc1 (stereo unspecified)	nt	nt	3%[13.5 µM]	nt	nt	nt
C[C@H](CO)NC(=O)[C@H]1C[C@@H]1[C@H](NP(=O)(c1ccccc1)c1ccccc1)c1ccccc1	-7%	-6%	2%	nt	nt	-2%
Cc1cc(C(=O)OCC(=O)c2ccc3c(c2)OCCO3)c(C)o1	20µM*	-6%	?	-1	?	7%[38.3 µM]
N#CCCCS(=O)(=O)c1ccccc1	-6%	nt	5%	nt	nt	5%
O=C(O)C1CC(=O)N(c2ccc(OCc3c(F)cccc3Cl)cc2)C1 (stereo unspecified)	1.6µM*	0%	4%	-4	-108*	6%
Nc1nc(N2CCN(c3cccc(Cl)c3)CC2)n[nH]1	nt	nt	-14%	nt	nt	-1%
CCNc1nc(SC(C)C(=O)OC)nc(N(C)C)n1 (stereo unspecified)	nt	nt	7%	nt	nt	-1%
CCOC(=O)c1ccc(CNC(=O)c2cc(C(C)(C)C)oc2C)o1	-6%	0%	25µM*	0	-14	4%[38.3 µM]
CCCCn1cnc2c(c(CC#N)nn2-c2ccccc2)c1=N	-2%	1%[11.4 µM]	1%[13.5 µM]	nt	nt	-1%
Cc1c(C(=O)OC2CCC(C)CC2)[nH]c2c1C(=O)CC(c1ccc(F)cc1)C2 (stereo unspecified)	nt	nt	nt	2	nt	nt
Cc1ccc(S(=O)(=O)C2(C(=O)N3CCCCCC3)CC2)cc1	13µM*	0%	7.1µM*	4	-28	-3%[38.3 µM]
Cc1cc(C(=O)COC(=O)C(C)NC(N)=O)c(C)n1Cc1ccco1 (stereo unspecified)	nt	nt	4%	nt	nt	0%
COC(=O)c1c(NC(=O)COc2ccc(OC)cc2)sc2c1CCC(C)C2 (stereo unspecified)	nt	nt	nt	-3	nt	nt
CC1(C)CC(=O)C(C=NCCN2CCN(C(=O)NC34CC5CC(CC(C5)C3)C4)CC2)=C(O)C1	-9%	-3%	16µM*	-7	-10	-21%[38.3 µM]
